# Screening data (PubChem BioAssay)
# Only a selection was taken, and hits are over-represented in it overall.
# Pf Dd2 growth: Plasmodium falciparum Dd2 growth inhibition; P. falciparum Dd2 growth, SYBR Green, 72 h; 120,000 compounds, 4.3% hits; Potency, µM (doses to about 28.9 µM), for the others: at the highest dose activity, negative = inhibition, most hits filed as inhibitors; active = well fitted inhibition curve with a large enough effect;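 also: plate controls were DMSO vehicle for no effect and reference drug for full effect; nearly all actives have a fitted effect of over 65% in size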
#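 Infected erythrocytes (Dd2, 0.3% parasitemia, 2.5% hematocrit final) are added to compound in RPMI-1640/Albumax II medium, grown 72 h at 37C in low oxygen, then lysed with saponin/Triton-X containing SYBR Green and read by fluorescence.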
# Starred values were filed as active, the others as inactive; i = inactive; [ ] = remark or other dose. Potency is read from the fitted curve at half-maximal effect.
SMILES,Pf Dd2 growth
COC[C@@H]1CN(C(=O)Cc2cccc(OC)c2)C[C@H]1c1ccccn1,-3%
COc1ccc(-c2nn(-c3ccccc3)cc2CN2CCCC(CO)C2)c(F)c1 (centres undefined),8.9µM*
N#CC1CCN(C(=O)c2nc(-c3ccccc3)c3ccccn23)CC1,i
Cc1nc(N2CCCC2)c2c(C(=O)N3CCN(c4cc(Cl)ccc4C)CC3)c(C)oc2n1,13µM*
COc1cccc(-c2cnc3[nH]cc(CC(N)=O)c3c2)c1,i
CN(C)c1ccc(CNC(=O)C2CCN(S(=O)(=O)c3ccc4c(c3)oc(=O)n4C)CC2)cc1,15%
CN1CC(=O)N(C2CCNCC2)Cc2c1ncnc2N1CCC(N2CCOCC2)CC1,9%
COc1ccc2c(CNCc3ccc(Cl)cc3)c(C(=O)O)n(Cc3ccccc3C)c2c1,11µM*
CCCNC(=O)NC[C@@H]1C=C(C)[C@H](Cc2nc3nc(OC)ccc3[nH]2)C[C@H]1C(C)C,10µM*
CC(C)=CCN1CCCC2(Cc3ccccc3CNC2=O)C1 (centres undefined),10µM*
COCC(=O)N[C@H]1CCN2C(=O)N(c3ccc(OC(F)(F)F)cc3)C(=O)[C@@H]2C1,i
Cc1cnc(C)n1C1CCN(C(=O)CCn2cccn2)CC1,13%
COCCN1CC(C(=O)NCCOc2ccccc2)CCC1=O (centres undefined),-7%
O=C(N1CCC(F)CC1)C1(c2ccc(Cl)cc2)CCOCC1,-4%
CN1CCN(c2ccc3nnc(-c4cc(C(=O)N(C)Cc5ccccc5)ccn4)n3n2)CC1,11%
Cc1cc(F)ccc1OC1CN(Cc2ccc(C(F)(F)F)cc2)C1,-30%[44.1 µM]
COc1cc(NC(=O)Cn2c(-c3ccccc3)nc(C)c(CCO)c2=O)cc(OC)c1OC,-16%
CCN1CC(C(=O)NCc2cccc(OCc3ccccc3)c2)CC1=O (centres undefined),12%
COCCOCC(=O)N1CC(Oc2ccccc2-c2nc(C3CC3)no2)C1,-10%
Cc1cnc(CCNC(=O)c2cnccn2)n1CC1CC1,-1%
COc1ccc(Cn2c(=O)c3ccnn3c3ccc(C(=O)NCc4cccnc4)cc32)cc1,-35%
COc1ccc(CN2CC3(CCN(C(=O)Nc4cccc(C)c4)CC3)C2=O)cc1,-20%
COC1CCCN(Cc2cn(-c3ccc(F)cc3)nc2-c2ccccc2Cl)C1 (centres undefined),13µM*
CCOC(=O)c1c(NC(=O)CS(=O)(=O)c2ccc(C)cc2)sc2c1CCC(C)C2 (centres undefined),42%
Cc1cc(C[C@@H]2COC[C@@H]2NC(=O)C2CCN(C(=O)C3CC3)CC2)on1,7%
SMILES,Pf Dd2 growth
CCOc1ccc(C(=O)NC2CCN(c3cnn(CC)c(=O)c3)CC2)cc1,i
Cc1cc(C(=O)N2CC(F)(F)C[C@H]2c2nnc(C)o2)on1,31%
CCn1ccc(C(=O)N2CCC(c3nnc(Cn4cncn4)n3C)CC2)n1,-27%
CCCn1cc(S(=O)(=O)c2ccc(OC)cc2)c(=O)c2cc(F)c(N3CCCCCC3)cc21,11µM*
CCOC(=O)C1(Cc2ccc(Cl)cc2)CCN(C(=O)c2ccc(C)s2)CC1,-15%
COc1ccc(-c2ccc3c(c2)C(=O)N2CCN(C(=O)COc4ccccc4)C[C@@H]2C(=O)N3)cc1,i
COCCNC(=O)c1nc2sccn2c1Br,1%[44.1 µM]
CN1C[C@@H](CO)[C@H](NC(=O)c2ccccc2)C1,11%
CCOC(=O)C1CCN(C(=O)CN2c3ccc(CC)cc3-c3ccccc3S2(=O)=O)CC1,-1%
COc1ccc(CN2CCCC3(CC(Cc4ccccc4)=NO3)C2)cc1 (centres undefined),-6%
COc1ccc(CNC(=O)c2nnn3cc(C)[nH]c(=O)c23)cc1,-28%
CCn1c(CN2CCCCC2)nc2cc(NC(=O)COc3ccc(C(C)(C)C)cc3)ccc21,8.9µM*
CS(=O)(=O)N1CCC(C2CCN(C(=O)c3cn[nH]c3)C2)CC1 (centres undefined),-8%
CCOC(=O)C(C)N1CCOc2c(O)cc(-c3cccc(Cl)c3)cc2C1 (centres undefined),11µM*
COc1ccc(-c2noc([C@@H]3CCCN3C(=O)c3ccc(F)cc3Cl)n2)cc1,i
COc1ccc(NC(=O)N2CC(c3nnc(-c4ccncc4)o3)C3(CCOCC3)C2)cc1 (centres undefined),-23%
COc1ccc(-c2cc(C(=O)Oc3ccc(C)cc3)c3cc(C)ccc3n2)cc1,i
Fc1ccc(Nc2c(-c3ccccn3)nc3ccc(Cl)cn23)cc1,8.9µM*
CC(=O)Nc1cccc(-c2ccc(COc3ccc4c(cnn4CCC(=O)O)c3)cc2)c1,i
Cc1ccnc(N2CC3CCC(C2)N3CC(F)(F)F)c1[N+](=O)[O-],6%
COc1cc(-c2onc(C)c2C(=O)NCCCc2ccccc2)cc(OC)c1OC,11µM*
O=C(Nc1cccc(Cl)c1)C1=NO[C@@H]2CN(CCc3ccccc3)C[C@H]12,19%[44.1 µM]
CCN(CC)CCNC(=O)c1nn(-c2ccc(OC)c(Cl)c2)c(=O)c2c1c1ccccc1n2C,13%
O=C1Nc2ccccc2CC12CCN2[S+](=O)([O-])c1cccc(C(F)(F)F)c1 (centres undefined),-8%
COc1cccc(Cn2cc(C(=O)c3ccc(Cl)cc3)c(=O)c3ccccc32)c1,14µM*
SMILES,Pf Dd2 growth
CNC(=O)[C@@H]1C[C@H](Oc2ccccc2)CN1C(=O)Cn1nc(C)cc1C,-10%
Cc1cn2nnc(C(=O)NCc3ccco3)c2c(=O)[nH]1,18%
CCN1CCN(C(=O)c2ccc(-c3nnc4ccc(NC(=O)C5CC5)cn34)cc2)CC1,0.45µM*
Cn1ccc2c(C(=O)NCc3cccnc3)nc(-c3cncnc3)cc21,25%[44.1 µM]
CN(C)c1nc2c(c(=O)[nH]1)CCN(Cc1cc(F)cc(F)c1)CC2,-11%[5.79 µM]
O=C1N(Cc2ccc(F)cc2)CCCC12CCN(CC1CCCC1)C2 (centres undefined),4µM*
CCOCC(=O)N1CCC2(CC1)CC(N(Cc1ccc(F)cc1)C1CC1)CCO2 (centres undefined),-33%
N#Cc1ccc(C(=O)N2CCCCCCNC(=O)[C@@H]3C[C@@H](c4nc(-c5cccnc5)no4)C[C@@H]32)cc1,-15%
CCOC(=O)c1ccccc1NC(=O)N(Cc1ccc(C)cc1)Cc1cccn1-c1nnc(N2CCCC2=O)s1,-19%
COCC(=O)N1CCc2nc(C(C)C)nc(-c3ccc(OC)cc3)c2CC1,-11%
CCCn1cc(S(=O)(=O)c2ccccc2)c(=O)c2cc(F)c(N3CCCC3)cc21,-12%
N#Cc1cccc(CN[C@H]2[C@H](O)[C@H](O)C[C@@H]2c2cccnc2)c1,i
O=c1cc(CNCc2nc(-c3ncccn3)no2)[nH]c2ccc(F)cc12,-26%
O=[S+]1([O-])NCC2(CCN(Cc3ccc(C(F)(F)F)cc3)C2)Nc2ccccc21 (centres undefined),i
COc1cccc(-c2cc(C3CCN(C(=O)c4cc(C)ccc4C)CC3)[nH]n2)c1,-8%
CCN1c2cc(C(=O)Nc3ccc(Cl)c(F)c3)ccc2C(=O)N2CCCCC21 (centres undefined),-24%
O=C(c1ccncc1)N1CCCC(CCc2ccc(F)cc2)C1 (centres undefined),-9%
CCOC(=O)N1CCc2c(sc3c2c(=O)n(-c2ccccc2)c(=O)n3CC(=O)Nc2ccc(OC)cc2OC)C1,4.5µM*
